Screens deposited in PubChem BioAssay by National Center for Advancing Translational Sciences (NCATS).
GPT2 inh – blocks human glutamate pyruvate transaminase 2; Recombinant GPT2, coupled pyruvate oxidase/HRP Amplex Red fluorescence; Potency, µM (titrated, usually from 57.7 µM), for inactives: at the highest dose activity change, negative = inhibition, usual class: inhibitors; actives 0.25% (n = 100,000); also: nearly all actives have a fitted effect of over 60% in size
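Fluorescence of coupled pyruvate oxidase/HRP/Amplex Red system (50uM Amplex, 30 min, dark) reports pyruvate formed by GPT2. Enzyme reaction: 10ng/uL GPT2, 2mM L-alanine, 250uM a-KG, 30 min room temperature, pH 7.5; 50uM AOA control.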
hNpr1 antagonist – human Npr1 receptor antagonism | P16066 | HEK293 hNpr1 GloSensor cGMP, ANP-stimulated luminescence | Potency, µM (doses to about 46.3 µM), for inactives: at the top dose activity change, negative = inhibition, most hits filed as inhibitors | actives 1.6% (n = 76,000); calls by dose curve; also: nearly all actives have a fitted effect of over 60% in size
Target sequence (P16066 whole entry, looked up): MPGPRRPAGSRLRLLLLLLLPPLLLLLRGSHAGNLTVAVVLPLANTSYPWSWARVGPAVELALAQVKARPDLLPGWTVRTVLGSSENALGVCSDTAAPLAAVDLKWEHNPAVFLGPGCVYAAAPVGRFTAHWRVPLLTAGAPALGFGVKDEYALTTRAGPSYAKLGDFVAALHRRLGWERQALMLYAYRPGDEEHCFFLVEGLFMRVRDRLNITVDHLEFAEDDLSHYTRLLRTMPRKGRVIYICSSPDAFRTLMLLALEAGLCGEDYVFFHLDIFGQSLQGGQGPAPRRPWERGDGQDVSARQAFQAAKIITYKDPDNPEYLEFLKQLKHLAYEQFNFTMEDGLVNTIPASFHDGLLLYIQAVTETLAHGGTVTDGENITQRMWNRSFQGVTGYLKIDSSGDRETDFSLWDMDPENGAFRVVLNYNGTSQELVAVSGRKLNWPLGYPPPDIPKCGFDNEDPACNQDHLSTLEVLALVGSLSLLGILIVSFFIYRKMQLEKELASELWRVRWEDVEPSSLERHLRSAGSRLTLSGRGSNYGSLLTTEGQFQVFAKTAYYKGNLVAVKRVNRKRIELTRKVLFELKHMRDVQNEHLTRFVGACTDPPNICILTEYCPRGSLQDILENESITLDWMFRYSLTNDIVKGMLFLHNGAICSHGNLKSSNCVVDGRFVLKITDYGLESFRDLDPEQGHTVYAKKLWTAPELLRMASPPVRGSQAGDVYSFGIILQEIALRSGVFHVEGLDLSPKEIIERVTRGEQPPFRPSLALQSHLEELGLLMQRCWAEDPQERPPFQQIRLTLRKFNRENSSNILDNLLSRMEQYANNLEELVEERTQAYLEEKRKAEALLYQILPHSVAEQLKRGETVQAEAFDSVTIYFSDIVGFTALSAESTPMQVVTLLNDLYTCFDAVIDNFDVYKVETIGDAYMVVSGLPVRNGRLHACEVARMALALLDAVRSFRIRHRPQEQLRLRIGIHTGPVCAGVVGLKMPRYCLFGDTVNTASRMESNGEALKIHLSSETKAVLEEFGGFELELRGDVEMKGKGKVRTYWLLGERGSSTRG
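Compound pre-incubated 30 min at room temperature on GloSensor-loaded HEK293 cells stably carrying hNpr1 and the pGS-40F cGMP biosensor. Stimulation uses hNppA at 0.1 nM final; luminescence is taken at baseline and 20 min post-agonist.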
HEK293 tox – HEK 293 cell cytotoxicity. HEK 293 viability, ATP luminescence (CellTiter-Glo), 48-72 h. Potency, µM (top dose mostly 115 µM), for inactives: at the top dose activity change, negative = cytotoxicity, usual class: inhibitors. actives 6.6% (n = 94,000); also: nearly all actives have a fitted effect of over 60% in size
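qHTS cytotoxicity; HEK 293, 250 cells/well; compound pinned; 48 or 72 hr, 37 degree Celsius, 5% CO2, 95% humidity; CellTiter-Glo, 10 min RT; luminescence (ATP).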
Luciferase inh – inhibitors of firefly (Photinus pyralis) luciferase; actives 2.5% (n = 76,000); Potency, µM (doses to about 115 µM), hits mostly inhibitors; purified P. pyralis luciferase, luminescence, biochemical; also: nearly all actives have a fitted effect of over 65% in size
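Luminescence read by CCD imager after adding enzyme (10nM final) to wells holding compound, titrated in qHTS. Substrates 10uM each D-luciferin and ATP; buffer 50mM Tris acetate pH 7.5, 10mM Mg acetate, Tween-20, BSA.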
3T3 cytotox – kills NIH 3T3 cells. NIH 3T3 viability, CellTiter-Glo ATP luminescence, 48-72 h. Potency, µM (series often up to 96.7 µM), inactives show top-dose activity change, negative = cytotoxicity, most hits filed as inhibitors. actives 4.3% (n = 94,000); also: nearly all actives have a fitted effect of over 55% in size
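Luminescent ATP readout (CellTiter-Glo, 10 min RT) after 48 or 72 hr compound exposure of NIH 3T3 cells seeded at 400 cells/well in 1536-well format; quantitative HTS.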
* hit, by the source's call; i = inactive; ? = inconclusive; . = no result shown; ! = repeats disagree; [ ] = dose if it differs, or a comment. The list is not random: actives were taken first. Their share in the collection is about 10%. Unless noted, calls follow the shape of the dose curve; as a rule, active = well fitted curve in the direction sought with a large enough effect; inconclusive = small, poorly fitted or top-dose-only effect, or another doubt; inactive = no such curve, though single readings can be large; an effect the other way counts as inactive or inconclusive. % is scaled to controls: 0 for no effect and ±100 for the full control effect; potency is read from the fitted curve at half-maximal effect.

SMILES | GPT2 inh | hNpr1 antagonist | HEK293 tox | Luciferase inh | 3T3 cytotox
COc1ccccc1Oc1ncccc1CNC(=O)c1ccc(C)nc1 | -5% | 5% | -8% | i | -9%
Cc1ccc(-c2noc([C@@H]3C[C@H](NS(=O)(=O)c4ccc(C)cc4)CN3C)n2)cc1 | ? | ? | 71µM* | 22µM* | 89µM*
COc1ccccc1-c1cc(C(=O)NCc2c(C)cc(C)[nH]c2=O)c2c(c1)N(C)CCO2 | -7%[88.5 µM] | -11%[70.6 µM] | 89µM* | i | ?
CC(C)(C)C(=O)N1CCC2(CC1)C(=O)N(CC(=O)Nc1cccc(Cl)c1)CN2c1ccccc1 | -5% | -2% | 35µM* | i | 32µM*
Cc1cnc(NC(=O)c2ccc3c(c2)OCCN(CCC(C)C)C3)s1 | -3%[88.5 µM] | -23%[70.6 µM] | ? | ? | ?
CC1(C(=O)NCc2cnccn2)CCc2cnc(NCc3ccccc3)nc21 (stereo not given) | 3%[88.5 µM] | 1%[70.6 µM] | -4%[172 µM] | i | 50µM*
CCc1nc2c(c(-c3ccc(OC)cc3)n1)CN([S+](=O)([O-])c1c(C)noc1C)CC2 | i | . | 4% | . | ?
Cn1cc(CN2CC3(COCC(=O)N(Cc4cccc(OC(F)(F)F)c4)C3)C2)cn1 | -4%[88.5 µM] | -16%[70.6 µM] | ? | i | -19%[138 µM]
CCCCc1cc(C[C@H]2CNCC[C@H]2CC(=O)NCc2ccc(F)cc2)no1 | i | ? | ? | i | ?
COc1ccc(NC(=O)CN2C(=O)NC(c3ccc(Cl)cc3)C3=C2COC3=O)cc1Cl (stereo not given) | i | -21% | ? | ? | 25µM*
O=C(c1ccccc1)N1CCC2(C1)C(=O)N(CCc1ccccc1)c1ccccc12 (stereo not given) | i | -11% | 35µM*! | i | ?
COc1cccc(CC(=O)N2CC(Oc3ccc(-c4nc(-c5ccccc5)no4)cc3)C2)c1 | i | 3.5µM* | 13µM* | 8.9µM* | ?
NC[C@H]1O[C@H](Cc2cc(-c3ccc(F)cc3)on2)CC[C@@H]1O | 1%[88.5 µM] | 14µM* | ? | 35µM* | -6%[174 µM]
Cc1ccc(-c2c(C(=O)NCc3ccccc3)nc3sccn23)cc1 | 4% | . | -7% | . | -27%
COc1ccc(C(=O)NC2CCN(C(=O)c3ccc(-c4cccs4)cc3)CC2)cc1 | -7% | . | ? | . | ?
Cc1cc(F)ccc1NC(=O)C1CCN(C(=O)c2ncn3c2COC(c2ccc(F)cc2)C3)CC1 (stereo not given) | i | -1% | -7% | ? | i
COc1ccc(C)cc1NC(=O)Cn1c(N2CCc3ccccc3C2)nc(C)cc1=O | i | 1% | -1% | i | -4%
CC(=O)NCc1nnc2n1C(C(=O)Nc1cccc(Cl)c1)CC2 (stereo not given) | 1% | . | 3% | . | -20%
CN(C)c1ccc(C(=O)N2CCc3cn(C)c4cccc(c34)C2)cc1 | 0% | -10% | ? | i | ?
COc1ccc(N2CC(C(=O)N3CCCOCC3)CC2=O)cc1Cl (stereo not given) | 0% | 1% | 2% | i | -8%
COc1ccc(OCC(O)CN2CCC(=O)N(Cc3ccccc3)Cc3cc4c(cc32)OCO4)cc1 (stereo not given) | . | . | 45µM* | . | ?
CN(Cc1ccccc1C(F)(F)F)C(=O)Nc1ccc(Cl)cc1 | -9%[88.5 µM] | -19%[70.6 µM] | ? | i | 35µM*
O=C(CN1CC2CC(C1)[C@H]1CCCC(=O)N1C2)N1CCCCC1 (stereo not given in full) | 1% | -1% | 10% | i | 2%
CCc1noc(-c2cn(C3CCN(C(=O)Cc4ccc(C)cc4)CC3)nn2)n1 | -24% | 2% | -5% | i | ?
CN(C)C(=O)c1nc(-c2ccc(Cl)cc2)c2ccccn12 | i | 7%[70.6 µM] | 100µM* | ? | ?
SMILES | GPT2 inh | hNpr1 antagonist | HEK293 tox | Luciferase inh | 3T3 cytotox
CC(=O)c1cc(-c2nc(C3CCOC3)no2)cs1 (stereo not given) | -9% | 0% | -33% | i | -21%
COc1ccccc1-c1nccc2c(=O)cc(-c3ccccn3)oc12 | ? | 2%[70.6 µM] | ? | i | ?
Cc1cccc(-c2nc3ccc(C(=O)NCCc4ccccc4)cc3o2)n1 | -12%[88.5 µM] | . | 100µM* | . | ?
COc1ccc(CN2C(=O)[C@@H]3C[C@@H](O)CN3C3(CN(Cc4ccc(F)cc4)C3)C2=O)cc1 | 0% | -1% | i | i | -18%
C=C(C)[C@@H]1CC[C@]2(C)CC[C@]3(C)[C@H](CC[C@@H]4[C@@]5(C)CC[C@@H](O)C(C)(C)[C@@H]5CC[C@]43C)[C@@H]12 | i | . | . | . | .
COC(=O)c1cccc2nc([C@H]3CCN(Cc4ccccc4C)C3)oc12 | 5%[88.5 µM] | 4%[70.6 µM] | 89µM* | i | ?
CCc1ccc(N2CC(c3noc(-c4ccc(N(C)C)cc4)n3)CC2=O)cc1 (stereo not given) | ? | -5% | -5% | i | -16%
O=C(C[C@H]1NC(=O)c2ccccc2NC1=O)Nc1ccncc1 | i | 4% | -4% | i | i
O=C(Nc1ccc(F)cc1)c1nc2sccn2c1-c1cccc(C(F)(F)F)c1 | i | . | 50µM* | . | ?
Cc1ccccc1CN1CCc2ncc(C(=O)NCCC(C)C)n2CC1 | -9%[88.5 µM] | -3%[70.6 µM] | ? | i | ?
CCNC(=O)[C@@H]1C[C@H](NC(=O)c2cncnc2C)CN1CCCSC | 3% | 0% | -31% | i | -10%
c1coc(-c2nnc([C@H]3CCN(Cc4cccs4)C3)o2)c1 | 0%[88.5 µM] | 4%[70.6 µM] | -11%[172 µM] | 71µM* | -11%[174 µM]
O=C(NCCc1ccccc1)Nc1cccc(-c2nnc3n2CCCC3)c1 | 4% | -14% | ? | i | -14%
O=C(Nc1cccc(C(F)(F)F)c1)N1C[C@@H](F)[C@@H](OCc2nc3ccccc3[nH]2)C1 | i | -10%[70.6 µM] | 100µM* | i | 100µM*
Cc1ccc2nc([C@H]3CCN(C(=O)c4ccccc4)C3)[nH]c2c1 | ? | -1%[70.6 µM] | ? | i | -2%[174 µM]
Cc1cccc(OCC(=O)N2CCCN(c3cc(-c4ccc(Cl)cc4)[nH]n3)CC2)c1 | -16% | ? | ? | i | 25µM*
CN(Cc1ccccc1)C(=O)C[C@@H]1CCNC[C@@H]1Cc1cc(-c2ccccc2)on1 | 4%[88.5 µM] | -30%[70.6 µM] | 25µM* | i | 10µM*
Cc1cn2nc(C(=O)Nc3ccc4c(c3)OCCO4)cc2c(N2CCCC2)n1 | i | -24% | ? | i | ?
O=C(Nc1cnc(-c2ccccc2)nc1)c1ccco1 | i | -13% | -5% | 11µM* | -3%
